An excerpt weighted towards active compounds, which were near 2.2% of everything screened.
ADAM17 inh: inhibits human ADAM17; P78536; recombinant ADAM17, EDANS/DABCYL FRET peptide cleavage; inhibition, % at 6.95 µM; 0.83% of 370,000 active;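 active = inhibition above the mean of compounds lying between control limits plus 3 SD, set per campaign, cut at about 8.5% in these data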;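 also: 0% = DMSO-only wells as the low control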
ADAM10 inh: inhibits human ADAM10 | O14672 | recombinant ADAM10, EDANS/DABCYL FRET peptide cleavage, 3 h | inhibition, % at 7 µM | 0.62% of 370,000 active | AID 720582;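 active = inhibition above a per-campaign cutoff equal to the mean of compounds falling between control-based bounds plus 3 SD, cut at about 20% in these data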;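 also: 0% = DMSO wells while the 100% control is not disclosed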
GC-B act: GC-B (human) receptor activation; 0.11% of 370,000 active; HEK293-GC-B cells, CNP EC30, cGMP TR-FRET; 0% at EC30 CNP, 100% saturating CNP; activation, % at 10 µM; AID 1920062; P20594;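 active = activation at 10 µM reaching about 35% in either raw or pattern-adjusted values, limit read from the data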
NPR1 activator: GC-A (human) enzyme activation; P16066; HEK293 GC-A cells, cGMP TR-FRET, EC30 ANP; 0% at EC30 ANP, 100% saturating ANP; activation, % at 10 µM; 0.14% of 370,000 active; AID 1671463; in the data active = activation above about 40%
KLK7 zymogen act: activators of human kallikrein-7 zymogen; purified proKLK7, EDANS-DABCYL substrate fluorescence; 100% is mature enzyme control, 0% vehicle; activation, % at 7 µM; 0.9% of 370,000 active; AID 652039;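 active = activation above the mean of all tested compounds plus 3 SD, computed per campaign excluding outliers beyond control limits, cut at about 13% in these data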
Target sequence (P49862 whole entry, looked up): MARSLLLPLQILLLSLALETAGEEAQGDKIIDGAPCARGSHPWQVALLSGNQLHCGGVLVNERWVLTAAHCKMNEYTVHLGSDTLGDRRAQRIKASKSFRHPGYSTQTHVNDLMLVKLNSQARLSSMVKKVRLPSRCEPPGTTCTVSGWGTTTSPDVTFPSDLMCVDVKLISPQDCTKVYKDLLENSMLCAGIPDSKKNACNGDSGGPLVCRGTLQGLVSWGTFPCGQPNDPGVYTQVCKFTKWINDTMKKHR
ADAM10 counter: inhibits human ADAM10 in ADAM17 exosite counter-screen | AID 743256 | shares compounds with ADAM17 inh | 47% of 2,900 active | inhibition, % at 6.95 µM | recombinant ADAM10, EDANS/DABCYL FRET peptide cleavage, 3 h;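 active = mean inhibition over the triplicate runs exceeds the activity threshold set in the earlier primary screen, cut at about 20% in these data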;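 also: 0% = DMSO wells and 100% = marimastat wells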
ADAM17 confirm: human ADAM17 inhibition, confirmation; recombinant ADAM17, EDANS/DABCYL QFRET peptide cleavage; inhibition, % at 6.95 µM; shares compounds with ADAM17 inh; 65% of 2,900 active; AID 743257;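 active = mean inhibition across replicates above the hit cutoff set in the primary screen, cut at about 8.5% in these data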;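 also: 0% = DMSO wells and 100% = marimastat wells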
* marks the source's active call; other numbers are inactive results; i = inactive; x = no result shown.

SMILES | ADAM17 inh | ADAM10 inh | GC-B act | NPR1 activator | KLK7 zymogen act | ADAM10 counter | ADAM17 confirm
C=CCn1c(-c2csc3c2CCC(C)C3)n[nH]c1=S (stereo not given) | 10.7* | 5.7 | 0.3 | 1.1 | 0.8 | 18.1 | 13.1*
COc1cc(OC)cc(C(=O)NC2CCN(CC(=O)Nc3cccc4ccccc34)CC2)c1 | 11.6* | 11.8 | -11.1 | -1.1 | 1.0 | -4.8 | 1.8
O=C(COC(=O)[C@H](Cc1c[nH]c2ccccc12)NC(=O)c1ccc(Cl)cc1)Nc1ccc2c(c1)OCO2 | 13.1* | 15.0 | -2.6 | -8.9 | -0.2 | 35.8* | 19.9*
COc1ccc(S[C@]2(C(=O)N3CCOCC3)CC(=O)N(C(=O)/C=C/c3ccccc3)[C@@H]2c2ccc(OC)cc2)cc1 | 2.0 | 6.0 | 0.1 | 1.4 | 0.0 | x | x
Cc1cccc(/C=C2\Oc3cc(OS(C)(=O)=O)ccc3C2=O)c1 | -5.8 | -33.9 | -5.3 | -4.3 | -0.9 | x | x
CN1c2ccccc2-c2nc3ccccc3n2C1c1ccncc1 (stereo not given) | -53.0 | -138.8 | -2.6 | -7.8 | 1.0 | x | x
CC1(C)CC(=O)C2=C(C1)c1c(ccc3ccccc13)NC2c1ccc(Br)o1 (stereo not given) | -18.0 | -47.6 | -27.1 | -34.4 | -5.2 | x | x
CN(C)S(=O)(=O)c1cccc(NC(=O)c2cc(-c3cccs3)nn2-c2cccc(Cl)c2)c1 | 12.5* | 13.4 | 1.0 | -2.3 | -0.2 | 14.3 | 11.8*
Cc1ccc2nc(-c3ccc4c(c3)OCCO4)cn2c1 | -150.0 | i | -4.9 | -1.5 | 5.3 | x | x
Cc1ccc(NC2=C(Cl)C(=O)OC2OC(=O)c2ccc(C)cc2)cc1 (stereo not given) | 9.0* | 1.8 | 4.0 | 6.2 | 0.7 | 17.3 | 12.1*
O=C(NC(=S)Nc1ccc2c(c1)OCCO2)c1cccc(Br)c1 | 4.0 | 15.7 | -3.4 | -3.6 | 0.0 | x | x
c1ccc2nc(N3CCCC3)c(N3CCCCC3)nc2c1 | -12.9 | -58.3 | 3.9 | -0.2 | 1.5 | x | x
C#CCN1CC(N(C)CCOC(=O)c2occ3ccccc23)CS1(=O)=O (stereo not given) | 0.0 | 4.8 | -8.8 | -0.8 | 0.5 | x | x
Cc1onc(-c2ccccc2)c1CNC(=O)Nc1ccc(C(F)(F)F)cc1 | 9.1* | 18.4 | 0.5 | 2.3 | 0.1 | 27.4* | 15.9*
CC(C)(C)S(=O)N1Cc2cc(C(=O)NCC(F)(F)F)nc(-c3cccc(-c4cccc(F)c4)c3)c2[C@H]1CCO (stereo not given in full) | 10.1* | 17.1 | -1.1 | -3.5 | 0.4 | 20.3* | 11.3*
CCCc1cc(-c2[nH]ncc2-c2ccc3c(c2)OCCCO3)c(O)cc1O | 10.6* | 3.9 | 3.2 | -0.8 | -0.4 | 27.2* | 14.2*
COc1ccc(NS(=O)(=O)c2cc(NC(=O)c3cccs3)ccc2N2CCCC2)cc1 | 9.1* | 19.0 | -6.4 | -12.0 | -1.6 | 18.5 | 11.1*
N#CCC[C@H]1CC[C@]2(CCCN(Cc3ccc(Br)cc3)C2)O1 | -0.3 | -1.3 | -5.8 | -4.3 | 0.5 | x | x
COC(=O)CSc1nnc(-c2ccc(NS(=O)(=O)c3ccc(C)c(C)c3)cc2)o1 | 0.2 | 2.4 | 6.0 | 8.3 | 0.4 | x | x
O[C@H]1C[C@H](c2ccccc2)N(CC2CCCCC2)C[C@@H]1n1cc(C2CC2)nn1 | 9.0* | 17.8 | -13.8 | -10.1 | 0.4 | 20.9* | 12.5*
O=C(c1cc(-c2ccccc2)nc2ccccc12)N1CCN(c2ccccc2O)CC1 | 13.7* | 13.2 | 0.8 | -3.2 | -0.2 | 28.6* | 19.3*
COc1ccc(C(=O)NCC2CCCO2)cc1S(=O)(=O)N1CCCc2ccccc21 (stereo not given) | -5.7 | -8.6 | 4.9 | -3.8 | -0.3 | x | x
O=C(O)c1cc([N+](=O)[O-])ccc1-c1ccc([N+](=O)[O-])cc1C(=O)O | 9.4* | -7.5 | 10.1 | -1.9 | 0.1 | 1.4 | 1.5
CCCNC(=O)C[C@H]1CC[C@H]2[C@@H](COc3ccc(NC(=O)Nc4ccccc4)cc3C(=O)N2C)O1 | -0.5 | -2.0 | -10.6 | 2.4 | -0.3 | x | x
COC(=O)[C@]12CCCCC=C1N(CCc1ccc(OC)c(OC)c1)C(=O)[C@H](CC(=O)NCc1cccc(C(F)(F)F)c1)C2 | 8.8* | 13.0 | -2.0 | 0.2 | 1.0 | 24.2* | 14.9*
Cc1ccc(C(=O)c2cn[nH]c2-c2ccccc2O)cc1 | 8.8* | 15.0 | -6.7 | -5.7 | -0.5 | -1.8 | -1.0

Screens deposited in PubChem by several laboratories.
